Test results taken from PubChem BioAssay (NCI).
This is part of a sample that, as a whole, favours compounds with a hit. Of some 83,000 tested, about 20% had one in any assay.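 Assay: single dose, 48 h. Readout: percent growth (0 = no net growth; negative = cell death). Active: <10.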 The source made the active and inactive calls.

What was measured:
Test in all cases: NCI-60 one-dose screen, 48 h (100 = growth as untreated, 0 = no growth, -100 = all killed)
Settings in all cases: 10 µM unless noted
[1] = test system: SR leukemia
[2] = test system: OVCAR-8 ovarian
[3] = test system: OVCAR-5 ovarian
[4] = test system: OVCAR-4 ovarian
[5] = test system: SK-OV-3 ovarian
[6] = test system: IGROV1 ovarian
[7] = test system: OVCAR-3 ovarian
[8] = test system: HS 578T breast
[9] = test system: NCI/ADR-RES ovarian
[10] = test system: T-47D breast
[11] = test system: BT-549 breast
[12] = test system: SW-620 colon
[13] = test system: MCF7 breast
[14] = test system: HCT-116 colon
[15] = test system: HCC-2998 colon
[16] = test system: KM12 colon
[17] = test system: MDA-MB-435 melanoma

Measured: growth

CCOc1cccc(NC2=C(Br)C(=O)C(C)=C(C)C2=O)c1
active: [10] -35.3%
inactive: [1] 74.7% | [2] 91.5% | [3] 95.7% | [4] 56.7% | [5] 88% | [6] 58.6% | [7] 87.6% | [8] 91.2% | [9] 96.5% | [11] 96.4% | [12] 105% | [13] 18.4% | [14] 52% | [15] 119% | [16] 106%

CN(C)CCS(=O)(=O)Nc1cc(-c2ccc3ncc(C#N)c(Nc4ccc(F)c(Cl)c4)c3c2)cnc1Cl
active: [1] -12.5% | [2] -10.8% | [3] -43.8% | [4] -5.26% | [5] -35.1% | [6] -43.3% | [7] -59.8% | [8] -10.5% | [10] -30.5% | [11] -60.2% | [17] -76.8% | [12] -11.1% | [13] 0.35% | [15] -83.3% | [16] -25.4%
inactive: [9] 63.7%

Cc1cccc2c3c(sc12)C(c1ccc(Cl)cc1)C(C#N)=C(/N=C/c1ccc(Cl)cc1)O3 (configuration not stated)
inactive: [1] 24.1% | [2] 25% | [3] 24.6% | [4] 52.9% | [5] 59% | [6] 21.9% | [8] 14.3% | [10] 51% | [11] 22.7% | [12] 26.1% | [14] 13.4% | [15] 16.2%
active: [7] -2.5% | [9] 9.29% | [13] 9.92% | [16] 9.86%

CCCCCCn1c(-c2ccc(C(=O)O/N=C(\N)c3ccc(OC)cc3)cc2)nc(-c2ccccc2)c1-c1ccccc1
inactive: [3] 25.5% | [5] 77.9% | [7] 18% | [16] 15.7%
active: [1] -37.5% | [2] 1.03% | [4] 7.82% | [6] -68.1% | [8] -20.4% | [9] -36.9% | [10] -30.4% | [11] -2.06% | [12] -1.32% | [13] -39.3% | [14] -56.1% | [15] 3.48%

CC(C)C(=O)Nc1ccc(-c2nc(-c3cccc(OCCN4CCOCC4)c3)c(-c3ccnc(Br)c3)[nH]2)cc1
active: [1] -3.9% | [8] -26%
inactive: [2] 51.8% | [3] 75.2% | [4] 60% | [5] 73.6% | [6] 68.7% | [7] 63.3% | [9] 91.7% | [10] 39% | [11] 56.4% | [12] 50.4% | [13] 15.9% | [14] 44.5% | [15] 66.2% | [16] 33.7%

CC(C)OC(=O)Nc1ccc(-c2nc(-c3cccc(OCCN4CCOCC4)c3)c(-c3ccnc(Br)c3)[nH]2)cc1
active: [1] -14.6% | [8] -33% | [13] -9.12%
inactive: [2] 38.9% | [3] 55.6% | [4] 54% | [5] 12.2% | [6] 45.7% | [7] 45.1% | [9] 57.1% | [10] 31.2% | [11] 42.1% | [12] 19.9% | [14] 22.3% | [15] 29.4% | [16] 10.4%

CCOC(=O)Nc1ccc(-c2nc(-c3cccc(OCCN4CCOCC4)c3)c(-c3ccnc(Br)c3)[nH]2)cc1
active: [1] -12.9% | [8] -16.4%
inactive: [2] 43.8% | [3] 66.9% | [4] 52.7% | [5] 80.8% | [6] 63.6% | [7] 48.6% | [9] 60.7% | [10] 35.6% | [11] 56.4% | [12] 42.6% | [13] 11.6% | [14] 30.9% | [15] 38.5% | [16] 20.2%

O=C(CCN1C(=O)/C(=C/c2ccc(O)cc2)SC1=S)Nc1ccccc1
inactive: [1] 119% | [2] 94.6% | [3] 106% | [4] 89.6% | [5] 65.9% | [6] 94.6% | [7] 108% | [8] 93.3% | [9] 99.1% | [10] 104% | [11] 93.1% | [12] 102% | [13] 96.6% | [14] 98.2% | [15] 111% | [16] 99.1%

CC1=C(C)C(=O)C(Nc2cccc(C(=O)OC(C)(C)C)c2)=C(Br)C1=O
active: [10] -0.52%
inactive: [1] 15.9% | [2] 92.4% | [3] 99.9% | [4] 88.8% | [5] 93.2% | [6] 86.7% | [7] 77.7% | [8] 92.8% | [9] 94.7% | [11] 92.9% | [12] 91.3% | [13] 27.1% | [14] 62.3% | [15] 100% | [16] 99.9%

O=C(CCN1C(=O)/C(=C/c2ccc(O)cc2)SC1=S)Nc1ccc(Cl)cc1
inactive: [1] 110% | [2] 97% | [3] 95.6% | [4] 91.1% | [5] 71.8% | [6] 79.7% | [7] 99.4% | [8] 92.8% | [9] 104% | [10] 102% | [11] 99.8% | [12] 101% | [13] 89% | [15] 115% | [16] 97.7%

CCn1cnc2c1c(=O)[nH]c(=O)n2CC1CCC(CNS(=O)(=O)c2ccc(OC3CCOCC3)c(F)c2)CC1 (configuration not stated)
inactive: [1] 49.6% | [2] 60.5% | [3] 64.1% | [4] 42% | [5] 31.9% | [6] 62.6% | [7] 60.5% | [8] 15.9% | [9] 95.8% | [10] 19.9% | [11] 72.7% | [12] 65.1% | [13] 26.7% | [14] 49.2% | [15] 63.9% | [16] 59.9%

O=C(Nc1ccc(Br)cc1F)c1cc(Br)ccc1O
active: [1] 4.87% | [7] 5.37% | [8] 4.22% | [9] 7.36% | [10] -5.16% | [11] -6.02% | [17] 3.11% | [12] 8.55% | [13] 6% | [16] 3.17%
inactive: [2] 11.6% | [3] 25.3% | [4] 22.4% | [5] 12% | [6] 15.3% | [15] 12.4%

CCOC(=O)C1=C(N)Oc2c(sc3c(C)cccc23)C1c1ccc(OC)cc1 (configuration not stated)
inactive: [1] 29.1% | [2] 46.6% | [3] 75.9% | [4] 65.5% | [5] 57.7% | [6] 27.9% | [7] 11% | [8] 30% | [9] 30.8% | [10] 26% | [11] 49.6% | [12] 20.3% | [16] 27.4%
active: [13] 7.65%

Cc1cccc2c1S/C(=C/c1ccc([N+](=O)[O-])cc1)C2=O
inactive: [1] 86.8% | [2] 105% | [3] 41.3% | [4] 112% | [5] 88.2% | [6] 82.7% | [7] 105% | [8] 99.7% | [10] 85% | [11] 124% | [12] 30.2% | [14] 17.1% | [15] 122% | [16] 107%
active: [13] 9.54%

C(=N/Nc1ncnc2nc[nH]c12)/c1ccccn1
active: [6] -8.74%
inactive: [1] 25.7% | [2] 28.5% | [3] 50.8% | [4] 31.9% | [5] 28.9% | [7] 51% | [8] 64.1% | [10] 30.2% | [11] 54.7% | [17] 39.5% | [12] 36.8% | [13] 22.9% | [14] 28.1% | [16] 36.3%

CCCCCCCCCCCCCCCCCCOc1ccc(CC(=O)OCC[N+]2(C)CCCCC2)cc1
inactive: [1] 102% | [2] 96.9% | [3] 100% | [4] 86.8% | [5] 104% | [6] 92.6% | [7] 101% | [8] 108% | [10] 92.6% | [11] 112% | [12] 96.2% | [13] 91% | [14] 57.7% | [15] 97.4% | [16] 101%

NCCCNc1nc2ccccc2c2c(=O)c3cc(OC(F)(F)F)ccc3sc12
inactive: [3] 76% | [5] 89.9% | [6] 35.4%
active: [1] -31.1% | [2] -0.0816% | [4] -58.3% | [7] -73.3% | [8] 1.28% | [9] -29% | [10] -9.69% | [17] -79.2% | [12] -75.8% | [13] -70.1% | [14] -83.4% | [15] -88.1% | [16] -89.3%

Cc1ccc(/C=N\NC(=O)c2[nH]c3ccc(F)cc3c2-c2ccccc2)cc1
inactive: [1] 19.7% | [2] 16.6% | [3] 62.5% | [4] 46.8% | [5] 20.4% | [6] 91.4% | [8] 16.7% | [10] 75.4% | [11] 36.8% | [12] 25.7% | [13] 15.3% | [14] 10.8%
active: [7] -32.3% | [17] -13.8% | [15] -24.8% | [16] -0.0461%

Cc1ccc(-c2cnc3sc(C(=O)NCCc4ccccc4)c(C)n23)cc1
inactive: [1] 110% | [2] 96.9% | [3] 98.5% | [4] 67% | [5] 84.6% | [6] 80.5% | [8] 86.4% | [9] 104% | [10] 70% | [11] 79.5% | [12] 91.9% | [13] 83.2% | [14] 95.6% | [15] 96.9% | [16] 96%
